Assay results from PubChem BioAssay (NCATS).
“And” between values parts separate entries of the source, which are not always exact repeats. Equal values may be shown once. Results filed as inconclusive are left out. The source made the active and inactive calls. Calls follow the shape of the dose curve; as a rule, active = well fitted curve in the direction sought with a large enough effect; inconclusive = small, poorly fitted or top-dose-only effect, or another doubt; inactive = no such curve, though single readings can be large; an effect the other way counts as inactive or inconclusive.

Experiments:
[1] = biological target: Cellular tumor antigen p53 (Homo sapiens) (UniProt P04637); experiment: Primary qHTS for small molecule compounds that upregulate eGFP-tagged delta133p53alpha (in N-terminal) cells. (AID 2060322); conditions: NCI-H358 eGFP-delta133p53alpha fluorescence, 24 h; activation: hits give high values; also: nearly all actives have a fitted effect of over 75% in size; also: potency is read from the fitted curve at half-maximal effect;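 as to activation: cells pre-induced with doxycycline then dosed without doxycycline; series mostly up to about 56 µM; 0% = DMSO vehicle and 100% = reference activator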
Sequence of Cellular tumor antigen p53 (Homo sapiens) (P04637 whole entry, looked up): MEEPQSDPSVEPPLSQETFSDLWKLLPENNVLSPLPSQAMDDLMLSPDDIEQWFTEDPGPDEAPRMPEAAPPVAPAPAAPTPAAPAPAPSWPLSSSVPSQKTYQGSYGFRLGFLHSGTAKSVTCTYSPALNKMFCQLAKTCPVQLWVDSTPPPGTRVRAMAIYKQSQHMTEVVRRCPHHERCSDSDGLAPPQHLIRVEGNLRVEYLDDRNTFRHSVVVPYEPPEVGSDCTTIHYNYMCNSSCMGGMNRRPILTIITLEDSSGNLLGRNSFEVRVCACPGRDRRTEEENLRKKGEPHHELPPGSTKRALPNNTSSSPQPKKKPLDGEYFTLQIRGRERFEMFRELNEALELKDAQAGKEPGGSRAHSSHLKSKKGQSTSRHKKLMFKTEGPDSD
In short: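 NCI-H358 cells pre-induced 24 h with 10 ng/ml doxycycline for eGFP-delta133p53alpha, plated dox-free and exposed 24 h at 37C to titrated compounds. Fixed, Hoechst-stained; gated GFP peak intensity by laser scanning cytometry, normalized to DMSO (0%) and 57.5 uM 5-azacytidine (100%).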

[2] = biological target: Aldehyde dehydrogenase, mitochondrial (Homo sapiens) (UniProt P05091); experiment: qHTS for Inhibitors of the Aldehyde Dehydrogenase Family (ALDH2) Primary screen (AID 2061308);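 also: plate controls were vehicle for no effect and reference inhibitor for full effect; nearly all actives have a fitted effect of over 55% in size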
[3] = biological target: Retinaldehyde dehydrogenase 3 (Homo sapiens) (UniProt P47895); experiment: qHTS for Inhibitors of the Aldehyde Dehydrogenase Family (ALDH1A3) Primary screen (AID 2061315);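 also: plate controls were DMSO vehicle for no effect and reference inhibitor for full effect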
[4] = BET inhibitor-based combinations targeting novel dependencies in MECOM-rearranged (r) AML: SET-2 cell line (AID 2202231); conditions: SET-2 AML cells viability, CellTiter-Glo luminescence, 48 h; viability: hits give low values, concentration not given here; also: nearly all actives have a fitted effect of over 35% in size; also: potency is read from the fitted curve at half-maximal effect;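 as to viability: plate controls were DMSO treated cells for no effect and wells without cells for full effect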
In short: (§1)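 Each compound was tested at eleven concentrations on cells seeded at 500/well. After two days' incubation, ATP-based luminescence reported viability; responses relative to DMSO and blank wells yielded AUC and cell-line-centred Z-AUC.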

[5] = BET inhibitor-based combinations targeting novel dependencies in MECOM-rearranged (r) AML: OCI-AML3 cell line (AID 2202232); conditions: Potency: OCI-AML3 viability; also: nearly all actives have a fitted effect of over 35% in size; also: potency is read from the fitted curve at half-maximal effect
In short: as §1

[6] = BET inhibitor-based combinations targeting novel dependencies in MECOM-rearranged (r) AML: HNT-34 cell line (AID 2202234); also: potency is read from the fitted curve at half-maximal effect; nearly all actives have a fitted effect of over 35% in size
In short: (§2)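 First, 500 cells per well were seeded; next, drugs were pinned as 11-point doses; then plates sat 48 hr in the incubator; finally CellTiter-Glo was added and luminescence read, with AUC and Z-AUC computed.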

[7] = BET inhibitor-based combinations targeting novel dependencies in MECOM-rearranged (r) AML: UCSD-AML1 cell line (AID 2202235); also: nearly all actives have a fitted effect of over 40% in size; also: potency is read from the fitted curve at half-maximal effect
In short: as §2

[8] = BET inhibitor-based combinations targeting novel dependencies in MECOM-rearranged (r) AML: MV-4-11 cell line (AID 2202233); also: nearly all actives have a fitted effect of over 45% in size; also: potency is read from the fitted curve at half-maximal effect
In short: as §2

[9] = BET inhibitor-based combinations targeting novel dependencies in MECOM-rearranged (r) AML: AML-191 cell line (AID 2202236; also: nearly all actives have a fitted effect of over 35% in size; also: potency is read from the fitted curve at half-maximal effect)
In short: as §1

[10] = BET inhibitor-based combinations targeting novel dependencies in MECOM-rearranged (r) AML: AML-194 cell line (AID 2202237; also: nearly all actives have a fitted effect of over 40% in size; also: potency is read from the fitted curve at half-maximal effect)
In short: as §1

COc1ccc(-c2c(C)nn3c(NCCN4CCOCC4)cc(C)nc23)cc1OC
active: Potency [6] 20.9 µM
inactive: activation [1] 7% | Potency [2] | Potency [3] | viability [4] 88.4% | Potency [5] | Potency [7]

N[C@@H](Cc1cc(I)c(Oc2cc(I)c(O)c(I)c2)c(I)c1)C(=O)O
inactive: activation [1] -1.69% and -8.29% and -5.67% | Potency [2] | Potency [3] | viability [4] 108% | Potency [5] | Potency [8] | Potency [7] | Potency [9] | Potency [10]

Cc1ccc(NC(=O)Nc2cc(C(F)(F)F)ccc2F)cc1Nc1ccc2c(c1)NC(=O)/C2=C\c1ccc[nH]1
inactive: activation [1] -0.477% | Potency [2] | Potency [3] | Potency [7]
active: Potency [4] 23.5 µM | Potency [5] 20.9 µM | Potency [6] 26.3 µM | Potency [9] 20.9 µM

Cn1ncc2cc(-c3cnc(N)c(Cl)c3N3CCC4(CCNC4=O)CC3)ccc21
active: Potency [8] 5.25 µM | Potency [7] 10.5 µM | Potency [9] 0.296 µM
inactive: activation [1] -11.6% | Potency [2] | Potency [3] | viability [4] 103% | Potency [5]

c1ccc2c(Oc3nc(Nc4ccc(N5CCOCC5)cc4)c4ncn(C5CCCCC5)c4n3)cccc2c1
active: Potency [8] 7.42 µM
inactive: activation [1] 9.2% and -7.64% | Potency [2] | Potency [3] | viability [4] 101% | Potency [5] | Potency [7]

COc1ccc(-c2c(-c3ccc(O)cc3O)n[nH]c2C)cc1
inactive: activation [1] -3.77% | Potency [2] | Potency [3] | viability [4] 84% | Potency [5] | Potency [8] | Potency [7] | Potency [9] | Potency [10]

CC(C)c1nn(-c2c(Cl)cccc2Cl)c2nc(Cc3ccc(OCCO)cc3)[nH]c(=O)c12
inactive: Potency [2] | Potency [3]
active: Potency [1] 68.5 nM and 60.1 nM | Potency [4] 0.0417 µM | Potency [5] 0.0742 µM | Potency [8] 0.0417 µM | Potency [7] 0.0417 µM | Potency [9] 0.0295 µM | Potency [10] 0.0468 µM

Nc1ccc(C(=O)Nc2cccc(-c3nc(N4CCOCC4)c4oc5ncccc5c4n3)c2)cn1
active: Potency [4] 16.6 µM | Potency [5] 9.34 µM | Potency [6] 14.8 µM | Potency [7] 9.34 µM | Potency [9] 9.34 µM | Potency [10] 8.33 µM
inactive: activation [1] 2.12% | Potency [2] | Potency [3]

CNc1nccc(-c2cccnc2Oc2cc(C(=O)Nc3cccc(C(F)(F)F)c3)ccc2C)n1
active: Potency [4] 16.6 µM | Potency [5] 2.35 µM | Potency [8] 2.95 µM | Potency [7] 6.61 µM | Potency [9] 6.61 µM | Potency [10] 6.61 µM
inactive: activation [1] -0.576% | Potency [2] | Potency [3]

Cc1ccc(C(=O)Nc2ccc(Oc3cc4cnn(C)c4cc3-c3cn[nH]c3)c(F)c2)c(=O)n1-c1ccc(F)cc1
inactive: Potency [2] | Potency [3]
active: Potency [1] 15.1 µM | Potency [4] 11.8 µM | Potency [5] 5.25 µM | Potency [8] 0.0053 µM | Potency [7] 5.25 µM

O=C([C@@H](Cc1cccc(C(F)(F)F)c1)NS(=O)(=O)c1cc(F)c2c(c1)CCNC2)N1CCCC1
active: Potency [5] 11.8 µM | Potency [8] 20.9 µM
inactive: activation [1] -6.33% | Potency [2] | Potency [3] | viability [4] 107% | Potency [7] | Potency [9] | Potency [10]

COc1cc(C(=O)NC2CCN(C)CC2)c(F)cc1Nc1ncc2c(n1)N(C1CCCC1)CC(F)(F)C(=O)N2C
active: Potency [4] 0.0934 µM | Potency [5] 0.0468 µM | Potency [8] 0.105 µM | Potency [7] 0.105 µM | Potency [9] 0.118 µM | Potency [10] 0.0833 µM
inactive: activation [1] 17% | Potency [2] | Potency [3]

NC(=O)c1ccccc1Nc1ccnc(Nc2cccc(O)c2)n1
inactive: Potency [2] | Potency [3]
active: Potency [1] 30.1 µM | Potency [4] 5.9 µM | Potency [5] 18.6 µM | Potency [8] 0.662 µM | Potency [7] 1.66 µM | Potency [9] 5.25 µM

CC(C)(C)C(=O)Oc1ccc2c(c1)nc(NC(=O)c1cccc([N+](=O)[O-])c1)n2CCCO
active: Potency [8] 2.95 µM
inactive: activation [1] 12% | Potency [2] | Potency [3] | viability [4] 111% | Potency [5] | Potency [7]

C=CCn1c(=O)c2cnc(Nc3ccc(N4CCN(C)CC4)cc3)nc2n1-c1cccc(C(C)(C)O)n1
inactive: Potency [2] | Potency [3]
active: Potency [1] 21.7 µM and 2.69 µM | Potency [4] 1.32 µM | Potency [5] 1.66 µM | Potency [6] 0.296 µM | Potency [7] 0.833 µM | Potency [9] 0.742 µM | Potency [10] 0.742 µM
